A selection: hits, their analogues and other compounds. The true share with any hit is near 0.82%.
Keap1-Nrf2 PPI: inhibitors of human Keap1-Nrf2 protein-protein interaction; inhibition, % at 9.4 µM; Q14145; 0.15% of 340,000 active; AID 504523; Keap1 Kelch-Nrf2 peptide fluorescence polarization, 1536-well; in the data active = inhibition above about 12%;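 also: human Keap1 Kelch domain with fluorescein labeled Nrf2 9mer peptide probe; 0% = neutral control wells and 100% = peptide positive control; higher means more block of Keap1 binding to Nrf2 peptide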
Target sequence (Q14145 whole entry, looked up, the tested form may be a part): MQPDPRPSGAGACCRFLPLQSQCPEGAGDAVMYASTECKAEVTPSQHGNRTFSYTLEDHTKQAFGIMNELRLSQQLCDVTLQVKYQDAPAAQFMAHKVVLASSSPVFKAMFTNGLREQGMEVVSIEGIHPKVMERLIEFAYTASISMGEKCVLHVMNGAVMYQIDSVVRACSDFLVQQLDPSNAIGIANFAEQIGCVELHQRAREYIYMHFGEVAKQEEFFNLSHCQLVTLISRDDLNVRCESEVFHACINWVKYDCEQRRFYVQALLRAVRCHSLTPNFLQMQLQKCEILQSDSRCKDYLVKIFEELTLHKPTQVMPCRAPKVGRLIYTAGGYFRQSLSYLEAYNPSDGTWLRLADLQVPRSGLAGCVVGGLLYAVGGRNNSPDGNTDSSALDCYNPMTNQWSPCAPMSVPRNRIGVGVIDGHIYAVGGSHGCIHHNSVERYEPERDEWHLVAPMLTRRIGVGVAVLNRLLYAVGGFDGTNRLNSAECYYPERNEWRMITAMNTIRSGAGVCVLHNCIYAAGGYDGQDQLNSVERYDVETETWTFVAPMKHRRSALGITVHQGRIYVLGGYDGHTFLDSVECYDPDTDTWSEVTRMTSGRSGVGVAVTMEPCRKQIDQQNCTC
RTF Ca sens inh: cardiac RTF calcium desensitization; IANBD-labeled cardiac RTF, Ca2+ fluorescence; 0.12% of 340,000 active; inhibition, % at 7.15 µM; P19429+P45379;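 active = inhibition above the mean inhibition of all tested compounds plus 3 SD, cut at about 17% in these data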;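 also: assay run at fixed EC70 calcium of 1.6 mM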
LANA DNA inh: KSHV C-LANA DNA binding inhibition; MBP-C-LANA/FAM-LBS DNA binding, fluorescence polarization; inhibition, % at 9 µM; 0.078% of 340,000 active; AID 504423;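 active = highest replicate inhibition at or above 60% at 9 µM, even if other replicates fall short; inactive = all replicates below 60% inhibition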;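 also: 0% = neutral control wells and 100% = 4 µM acridine orange control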
cardiac RTF act: increases calcium sensitivity of human cardiac regulated thin filaments; IANBD-labeled TnC RTF fluorescence at EC20 calcium; 0% EC20 calcium, 100% full calcium; 0.24% of 340,000 active; P19429+P45379; activation, % at 7.2 µM; AID 493008;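 active = activation above the mean over all tested compounds plus 3 SD, cut at about 30% in these data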;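 also: rise in fluorescence read as greater calcium sensitivity of cardiac thin filaments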
eLon inh: E. coli protease La inhibition. P0A9M0. purified E. coli Lon protease, fluorescence polarization. inhibition, % at 7.94 µM. 0.42% of 360,000 active; in the data active = inhibition above about 13%, passing the limit was not always enough;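 also: 0% = enzyme with probe and DMSO and 100% = no enzyme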
RTF Ca inh conf: confirmation of inhibitors of cardiac thin filament calcium sensitivity; AID 504635; shares compounds with RTF Ca sens inh; 8% of 360 active; inhibition, % at 7.15 µM; reconstituted cardiac thin filaments, calcium sensitivity fluorescence; in the data active = inhibition above about 18%
Keap1 Kelch bind: binders of human Keap1 Kelch domain. shares compounds with Keap1-Nrf2 PPI. Keap1 Kelch thermal shift, delta Tm; active compounds read high. max delta Tm, degrees C. 8% of 400 active; in the data active = max delta Tm above about 0.48 degrees C
Dye-only ctr: counter-screen for Keap1 thermal shift hits: dye-only artifacts; AID 651858; Sypro Orange dye-only thermal melt, no protein, delta Tm; top dose 26 µM; 140 tested, under 10 active; shares compounds with Keap1-Nrf2 PPI; delta Tm, degrees C (no concentration beside the values);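 active = at highest dose tested, delta Tm positive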
An asterisk follows results filed as active; i = inactive; . = not tested or not shown; + = active, no number; ! = not confirmed by another sample.

SMILES	Keap1-Nrf2 PPI	RTF Ca sens inh	LANA DNA inh	cardiac RTF act	eLon inh	others
CN1Cc2c(c(C#N)c(N)n(C)c2=S)CC1(C)C	16.1*	-75.7	22.4	50.1*	39.7*
CCC1(C)OC(c2ccccc2)=C/C(=C/C=C2C(=O)NC(=O)NC2=O)O1 (stereo not given)	-15.6	-162.9	-3.4	123.3*	-478.6
CCCNS(=O)(=O)c1ccc(OCC(=O)N2CCN(Cc3ccc4c(c3)OCO4)CC2)cc1	-2.6	18.2*	-0.8	3.2	-4.4	RTF Ca inh conf=-3.1
Cc1cc(C)c(Cn2c(C(=O)O)c(C=O)c3ccccc32)c(C)c1	-69.1	-61.8	-8.1	64.2*	-140.6
CCOc1cc(C=C2C(=O)NC(=S)NC2=O)ccc1O	12.3*	-1.6	2.9	-0.9	-9.9
CCn1c(O)c(C=Nc2ccc(N3CCOCC3)c(Br)c2)c(=O)n(CC)c1=S	-15.2	-5.2	18.4	-2.0	-5.5
O=C1NC(=O)N(c2ccc3c(c2)OCO3)C(=O)/C1=C\c1ccc(-c2ccccc2C(=O)O)o1	-3.8	7.9	4.6	-0.8	-18.1
OCC(Cl)CCl (stereo not given)	-2.9	-5.2	-1.0	4.8	6.9
CC(C)C1CN1CC(O)Cn1ccnc1[N+](=O)[O-] (stereo not given)	.	.	.	.	-0.3
CC(C)(C)C(=O)N1Cc2cc(N3CCOCC3)ccc2-n2nncc2C1	.	.	.	.	4.8
Cc1nc2cc(F)ccc2n1C1CCN(Cc2nnnn2CCc2ccccc2)CC1	0.6	18.2*	0.3	3.0	-3.1	RTF Ca inh conf=-3.3
C[CH2][Hg][S]c1ccccc1C(=O)O	i	+	0.0	i	0.3	RTF Ca inh conf=i
CC(C)[C@@]1(NC(=O)[C@@H]2C[C@@H]3c4cccc5[nH]cc(c45)C[C@H]3N(C)C2)O[C@@]2(O)[C@@H]3CCCN3C(=O)[C@H](Cc3ccccc3)N2C1=O	-0.5	5.5	0.1	8.2	-15.1
O=c1[nH]c(=O)n(C2CCCCC2)c(O)c1/C=C/C=Nc1ccccc1	-109.0	-83.2	-3.2	55.0*	-448.4
CCOC(=O)c1sc(/N=C/c2c(O)n(-c3ccccc3)c(=O)[nH]c2=O)c(C#N)c1C	-20.9	2.6	-1.5	6.7	-45.7
CCCCCCCCC(=O)NCc1ccc(O)c(OC)c1	-0.7	19.5*	0.7	3.5	-2.4	RTF Ca inh conf=-3.5
CC(C)C[C@H]1C(=O)N2CCCC2[C@]2(O)O[C@](NC(=O)[C@@H]3C=C4c5cccc6[nH]cc(c56)CC4N(C)C3)(C(C)C)C(=O)N12 (stereo not given in full)	15.7*	-55.7	24.4	30.9*	62.5
Cc1cc(C)cc(N2C(=O)/C(=C\c3ccc(N4CCN(C)CC4)o3)C(=O)NC2=S)c1	.	.	.	.	-109.3
COc1cccc(N2C(=O)/C(=C/c3ccc(C)o3)C(=O)NC2=S)c1	-12.6	-8.5	1.5	1.9	-58.8
O=C(NC1CCCCC1)N1Cc2cc(-c3ccccc3)ccc2-n2nncc2C1	.	.	.	.	0.4
COC(=O)C1=C(c2cccc(C#N)c2)C[C@@H]2CC[C@H]1N2C(=O)NC1Cc2ccccc2C1	5.2	-4.5	1.8	-7.9	-1.5
CC(C)[C@H]1C(=O)N2CCC[C@H]2[C@]2(O)O[C@](NC(=O)[C@@H]3C=C4c5cccc6[nH]cc(c56)C[C@H]4N(C)C3)(C(C)C)C(=O)N12	15.1*	-28.5	28.1	26.8	64.0*
CCOC(=O)[C@]12Cc3c(cc(OC)c(OC)c3OC)[C@H]1N(C)C(=O)c1cc(OC)ccc12	.	.	.	.	-7.8
Clc1cccc(NC2=NCCS2)c1	.	.	.	.	11.5
Cc1cnc[nH]1	-1.2	-10.2	-2.1	-1.9	3.6
SMILES	Keap1-Nrf2 PPI	RTF Ca sens inh	LANA DNA inh	cardiac RTF act	eLon inh	others
CC(C)COC(=O)c1ccccc1C(=O)OCC(C)C	-4.0	-4.2	2.2	14.1	-5.1
NCCc1cc(O)c(O)cc1O	0.7	25.6*!	1.6	-9.4	2.1	RTF Ca inh conf=2.7
CC(=O)c1ccc2c(c1)C1C(Cl)C(Sc3ccccc3[N+](=O)[O-])CC1C(C(=O)O)N2 (stereo not given)	-5.2	15.8	8.3	-18.2	22.5*
Brc1ccc2c(c1)CN(CC1CCCCC1)Cc1cnnn1-2	.	.	.	.	-4.9
CCN(CC)c1ccc(/C=C2\C(=O)NC(=S)N(c3ccc(OC)cc3OC)C2=O)o1	-20.7	-100.7	-32.2	76.1*	i
COc1ccc(N2C(=O)/C(=C/c3ccc(N(C)C)o3)C(=O)NC2=S)cc1	-5.6	-67.5	-0.1	54.9*	-339.0
NC(=O)c1ccc(OCCC(O)N2CC=C(c3ccc(F)cc3)CC2)cc1 (stereo not given)	-0.1	95.2*	-0.8	-1.9	3.1	RTF Ca inh conf=-4.2
CCOc1cccc(N2C(=O)/C(=C/c3ccco3)C(=O)NC2=S)c1	0.1	-0.4	.	-7.7	-22.9
CCOC(=O)c1c(/N=C/c2c(O)n(-c3cccc(C)c3)c(=O)[nH]c2=O)sc2c1CCCC2	71.5*	-2.4	9.4	-3.4	-18.6	Keap1 Kelch bind=-0.08
CCOC(=O)c1ccc(N2C(=O)CC(N3CC=C(c4ccc(F)cc4)CC3)C2=O)cc1 (stereo not given)	-0.8	-0.8	1.0	4.4	-17.1
COc1ccc(-n2c(CNCCc3ccc(C)cc3)nc3ccccc3c2=O)cc1	35.9*	-2.7	17.8	1.1	-4.7	Keap1 Kelch bind=-0.19;Dye-only ctr=-27.7
CCOCCCn1c(N)c(C(=O)Nc2sc3c(c2C(=O)OC)CCCC3)c2nc3ccccc3nc21	-9.7	-35.0	-1.3	52.2*	-58.4
O=C(O)c1cccc2c1NC(C(=O)O)C1CC(Sc3ccccc3[N+](=O)[O-])C(Cl)C21 (stereo not given)	31.2*	55.5*	132.1*	-37.3	14.9	Keap1 Kelch bind=1*
N#Cc1ccc(Cn2cc(C=O)c3ccccc32)cc1	-1.5	-4.0	-2.5	-0.1	-3.7
Cc1noc(C)c1COc1ccc(C(=O)NCC2(N(C)C)CCCCC2)cc1	.	.	.	.	3.6
O=Cc1c(C(=O)O)n(Cc2ccccc2Cl)c2ccccc12	-5.2	-3.5	-1.1	5.0	-0.8
COc1ccc(-c2cc(=O)oc3c(C)c(OC(C)C(=O)N4C[C@H]5C[C@@H](C4)c4cccc(=O)n4C5)ccc23)cc1 (stereo not given in full)	-4.0	2.7	1.1	-7.8	-0.2
CCn1cc(C=C2C(=O)NC(=O)NC2=O)c2ccccc21	21.1*	-4.5	28.9	0.5	-25.4	Keap1 Kelch bind=-0.08
O=C1NC(=O)N(c2ccc3c(c2)OCO3)C(=O)/C1=C/c1ccc(N2CCCCC2)o1	-95.0	-80.9	-37.7	78.4*	-297.4
CC[C@H](C)/C=C(C)/C=C/C1=CC2=C(Cl)C(=O)[C@](C)(OC(C)=O)C(=O)C2=CO1	-9.4	38.9*	22.5	-34.6	12.0	RTF Ca inh conf=20.9*
CCOC(=O)c1c(NC(=O)c2c(N)n(CCCOC)c3nc4ccccc4nc23)sc2c1CCCC2	1.5	-2.8	1.2	3.9	-11.9
O=C1NC(=S)N(c2ccccc2)C(=O)/C1=C/c1ccco1	-0.1	-2.6	87.7*	-5.7	-63.5
COCCNC(=O)Cn1cc(/C=C2\C(=O)NC(=O)N(c3cccc(C)c3C)C2=O)c2ccccc21	20.1*	-9.9	52.5	2.7	-128.5	Keap1 Kelch bind=-0.22;Dye-only ctr=-29.5

Screening data as filed in PubChem.
